Measurements published in PubChem BioAssay (NCI).
Compounds without any hit were thinned out: in the full panel of roughly 83,000, 20% have a hit.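 Step 1: grow cells in 96-well plates. Step 2: add test compound at a single concentration. Step 3: incubate 48 h. Step 4: record percent growth.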 Values without a mark were called inactive. Calls of active or inactive are those of the source. How the source made its calls: active means growth percent below 10; inactive means the rest.

These compounds were tested on HT29 colon (assay: NCI-60 one-dose screen, 48 h (100 = growth as untreated, 0 = no growth, -100 = all killed)). Conditions: 10 µM unless noted.

Row | SMILES | growth
1 | Cn1cc(-c2csc(-c3c[nH]c4ncccc34)n2)c2cc(F)cnc21 | 90.6%
2 | O=C(C(=O)N1CCOCC1)c1ccc(OC2OC(CO)C(O)C(O)C2O)cc1 (centres undefined) | 100%
3 | ClC1C2CC(c3ccccc32)C1Cl (centres undefined) | 100%
4 | CN(C)c1nc(N)nc(Cn2c(-c3nonc3N)nc3ccccc32)n1 | 72.9%
5 | Cc1nn(-c2ccc(Cl)cc2)c2nc3c(nc12)c(=O)oc1ccccc13 | 99.7%
6 | Cn1cc(-c2nc(-c3c[nH]c4ncc(F)cc34)cs2)c2cccnc21 | 112%
7 | Cc1ccc(C(O)C2=CC(=O)c3ccccc3C2=O)cc1 (centres undefined) | 107%
8 | NC(N)=N/N=C(/c1ccccc1)c1ccc(Cl)cc1 | 25.6%
9 | O=C(C(=O)N1CCCCC1)c1ccc(OC2OC(CO)C(O)C(O)C2O)cc1 (centres undefined) | 100%
10 | COc1cc2c(cc1OC)C1CCN3C(=O)CCC3N1CC2 (centres undefined) | 109%
11 | NNC(=O)C1CC2c3ccccc3C1c1ccccc12 (centres undefined) | 104%
12 | Nc1nc(Cl)c2[nH]cnc2n1 | 110%
13 | O=C(Nc1ccccc1Cl)c1cnc2ccc(C3CCNCC3)cn12 | 18%
14 | CC(C)[C@]12O[C@H]1[C@@H]1O[C@]13[C@]1(O[C@H]1C[C@H]1C4=C(CC[C@@]13C)C(=O)OC4)[C@@H]2OC(=O)CN(C)C | 0.899% (active)
15 | O=NC1CC=CCC1c1ccccc1 (centres undefined) | 100%
16 | O=C1C2C3C=CC(O3)C2C(=O)N1Nc1ccccc1 (centres undefined) | 112%
17 | COc1ccc(-c2c3c(nn2-c2ccc(N)cc2)CCc2cnoc2-3)cc1OC | 93.6%
18 | Cn1c(N)c(N=O)c(=O)[nH]c1=O | 98.8%
19 | O=C(CSCC(=O)N/N=C/c1ccccc1O)N/N=C\c1ccccc1O | 42.7%

Row | SMILES | growth
20 | Oc1ccc(Cc2ccc(O)c(C3CC(c4ccc(Cl)cc4)=NN3)c2)cc1C1CC(c2ccc(Cl)cc2)=NN1 (centres undefined) | 51%
21 | CSc1nc2c(c(=O)n1C)C(c1ccccc1)C1=C(N2)/C(=C/c2ccccc2)CCC1 (centres undefined) | 53.7%
22 | CC(C)[C@H]1CC[C@H]2[C@@H](CC[C@H]3[C@](C)(CN)CCC[C@]23C)C1 | -57.7% (active)
23 | COc1ccc(OC)c(/C=C/c2nc(=S)n(-c3ccc(Cl)cc3)[nH]2)c1 | 65.4%
24 | CC1SC(c2c(Cl)cccc2Cl)N(NC(=O)c2[nH]c3ccc(F)cc3c2-c2ccccc2)C1=O (centres undefined) | 34.8%
25 | COc1ccc(COC(C)=O)cc1 | 113%
26 | Clc1ccc(-n2cnc3c(Cl)ncnc32)cc1Cl | 74.8%
27 | COc1ccc2[nH]cc(/C=C3/C(=O)Nc4ccc(F)cc43)c2c1 | 79.1%
28 | O=C(CSc1nc2c(n1Nc1ccccc1)-c1ccccc1SC2)Nc1nc(-c2ccc(Cl)cc2)cs1 | 68.4%
29 | COc1cc(C2NC(c3ccc(Cl)cc3)C(C)C(=NC(=O)c3cnccn3)C2C)cc(OC)c1OC (centres undefined) | 67.8%
30 | O=C(c1ccccc1)c1ccccc1Cl | 92.9%
31 | Nc1nonc1-c1nc2ccccc2n1CC(=O)Nc1ccc2c(c1)COC2=O | 85.1%
32 | COc1ccc(/C=C(\C#N)c2ccccc2)cc1 | 85.5%
33 | Cn1cc(-c2csc(-c3cn(C)c4ncccc34)n2)c2cc(Br)cnc21 | 100%
34 | CC(c1cc(Cl)ccc1O)c1cc(Cl)ccc1O | 2.77% (active)
35 | O=C1c2nsnc2C(=O)c2c(F)c(F)c(F)c(F)c21 | -54.8% (active)
36 | CCOC(=O)/C(=C/c1ccccc1)C(=O)c1ccccc1 | 84.1%
37 | COc1ccc(C2=NNC(c3cc(Cc4ccc(O)c(C5CC(c6ccc(OC)cc6)=NN5)c4)ccc3O)C2)cc1 (centres undefined) | 92.2%

These compounds were tested on SNB-75 CNS in the same assay as above. Conditions: 10 µM unless noted.

Row | SMILES | growth
38 | Cn1cc(-c2csc(-c3c[nH]c4ncccc34)n2)c2cc(F)cnc21 | 66.2%
39 | O=C(C(=O)N1CCOCC1)c1ccc(OC2OC(CO)C(O)C(O)C2O)cc1 (centres undefined) | 89.5%
40 | ClC1C2CC(c3ccccc32)C1Cl (centres undefined) | 102%
41 | CN(C)c1nc(N)nc(Cn2c(-c3nonc3N)nc3ccccc32)n1 | 56.4%
42 | Cc1nn(-c2ccc(Cl)cc2)c2nc3c(nc12)c(=O)oc1ccccc13 | 92.1%
43 | Cn1cc(-c2nc(-c3c[nH]c4ncc(F)cc34)cs2)c2cccnc21 | 101%
44 | Cc1ccc(C(O)C2=CC(=O)c3ccccc3C2=O)cc1 (centres undefined) | 92.3%
45 | NC(N)=N/N=C(/c1ccccc1)c1ccc(Cl)cc1 | 56.1%
46 | O=C(C(=O)N1CCCCC1)c1ccc(OC2OC(CO)C(O)C(O)C2O)cc1 (centres undefined) | 91.9%
47 | COc1cc2c(cc1OC)C1CCN3C(=O)CCC3N1CC2 (centres undefined) | 105%
48 | NNC(=O)C1CC2c3ccccc3C1c1ccccc12 (centres undefined) | 90.8%
49 | Nc1nc(Cl)c2[nH]cnc2n1 | 79.6%
50 | O=C(Nc1ccccc1Cl)c1cnc2ccc(C3CCNCC3)cn12 | -6.82% (active)
51 | CC(C)[C@]12O[C@H]1[C@@H]1O[C@]13[C@]1(O[C@H]1C[C@H]1C4=C(CC[C@@]13C)C(=O)OC4)[C@@H]2OC(=O)CN(C)C | -65.4% (active)
52 | O=NC1CC=CCC1c1ccccc1 (centres undefined) | 93.5%
53 | O=C1C2C3C=CC(O3)C2C(=O)N1Nc1ccccc1 (centres undefined) | 93.3%
54 | COc1ccc(-c2c3c(nn2-c2ccc(N)cc2)CCc2cnoc2-3)cc1OC | 79.4%
55 | Cn1c(N)c(N=O)c(=O)[nH]c1=O | 97%
56 | O=C(CSCC(=O)N/N=C/c1ccccc1O)N/N=C\c1ccccc1O | 36.8%

Row | SMILES | growth
57 | Oc1ccc(Cc2ccc(O)c(C3CC(c4ccc(Cl)cc4)=NN3)c2)cc1C1CC(c2ccc(Cl)cc2)=NN1 (centres undefined) | 36.1%
58 | CSc1nc2c(c(=O)n1C)C(c1ccccc1)C1=C(N2)/C(=C/c2ccccc2)CCC1 (centres undefined) | 57.9%
59 | CC(C)[C@H]1CC[C@H]2[C@@H](CC[C@H]3[C@](C)(CN)CCC[C@]23C)C1 | 69%
60 | COc1ccc(OC)c(/C=C/c2nc(=S)n(-c3ccc(Cl)cc3)[nH]2)c1 | 42.5%
61 | CC1SC(c2c(Cl)cccc2Cl)N(NC(=O)c2[nH]c3ccc(F)cc3c2-c2ccccc2)C1=O (centres undefined) | -53% (active)
62 | COc1ccc(COC(C)=O)cc1 | 114%
63 | Clc1ccc(-n2cnc3c(Cl)ncnc32)cc1Cl | 99.5%
64 | COc1ccc2[nH]cc(/C=C3/C(=O)Nc4ccc(F)cc43)c2c1 | 43.2%
65 | O=C(CSc1nc2c(n1Nc1ccccc1)-c1ccccc1SC2)Nc1nc(-c2ccc(Cl)cc2)cs1 | 44.8%
66 | COc1cc(C2NC(c3ccc(Cl)cc3)C(C)C(=NC(=O)c3cnccn3)C2C)cc(OC)c1OC (centres undefined) | 90.9%
67 | O=C(c1ccccc1)c1ccccc1Cl | 88.8%
68 | Nc1nonc1-c1nc2ccccc2n1CC(=O)Nc1ccc2c(c1)COC2=O | 36.5%
69 | COc1ccc(/C=C(\C#N)c2ccccc2)cc1 | 64.6%
70 | Cn1cc(-c2csc(-c3cn(C)c4ncccc34)n2)c2cc(Br)cnc21 | 73.1%
71 | CC(c1cc(Cl)ccc1O)c1cc(Cl)ccc1O | 35.8%
72 | O=C1c2nsnc2C(=O)c2c(F)c(F)c(F)c(F)c21 | -76.4% (active)
73 | CCOC(=O)/C(=C/c1ccccc1)C(=O)c1ccccc1 | 49.6%
74 | COc1ccc(C2=NNC(c3cc(Cc4ccc(O)c(C5CC(c6ccc(OC)cc6)=NN5)c4)ccc3O)C2)cc1 (centres undefined) | 46.6%
